Source: PubChem BioAssay (Broad Institute)
Many of the other results were omitted from the sample, so hits are more common in it than they were.
U2OS ROS induce: ROS inducers in U2OS cancer cells, primary screen, cell-based, H2DCF-DA fluorescence; U2OS ROS induction; ROS induction (% of piperlongumine), % at 10 µM; hit rate 2% among 46,000; AID 624156, 2012; in the data active = ROS induction above about 79%, passing the limit was not always enough;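 note: 0% = DMSO vehicle median and 100% = reference compound median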
The depositor's hits bear a star.

SMILES | U2OS ROS induce
Cc1ccc(S(=O)(=O)N2CCC(=O)c3ccccc32)cc1 | 12
COc1ccc(NC(=O)N(C)C[C@H]2Oc3c(cccc3N(C)C)C(=O)N([C@H](C)CO)C[C@@H]2C)cc1 | 79*
O=C1Nc2ccccc2/C1=C/C(=O)c1ccc(Cl)cc1 | 38
CC(C)C[C@@H]1NC(=O)[C@@H]2C[C@H](C(=O)O)[C@H](c3cccc(OCCO)c3)N2C1=O | -3
COc1cccc(CN(C)C[C@H]2OCc3cnnn3CCCC(=O)N([C@H](C)CO)C[C@H]2C)c1 | 27
CC(C)c1ccc(N(C(=O)c2ccccc2)C2C=CS(=O)(=O)C2)cc1 (stereo unspecified) | -10
COc1ccc(S(=O)(=O)Nc2ccc3c(c2)C(=O)N([C@H](C)CO)C[C@H](C)[C@H](CN(C)S(=O)(=O)c2ccc(Cl)cc2)OCCCC[C@@H](C)O3)cc1 | 91*
C=CCn1c(SC)nc2c(c1=O)C1(CCCCC1)Cc1ccccc1-2 | 1
C[C@H](CO)N1C[C@H](C)[C@H](CN(C)Cc2ccccc2)Oc2ncc(-c3cccc(C(F)(F)F)c3)cc2C1=O | 42
C[C@@H]1CN([C@H](C)CO)C(=O)Cc2cc(NC(=O)Cc3cn(C)c4ccccc34)ccc2O[C@@H]1CN(C)C | -5
CC(=O)Oc1ccc2occ(C(=O)CCN(C)C)c2c1 | 98*
CCn1c(SCC(=O)Nc2ccc(OC)c(Cl)c2)nnc1-c1ccccc1O | 1
C=CCN(C(=O)CSc1nc2c(sc3ccccc32)c(=O)n1Cc1cccnc1)c1ccccc1 | 154*
CCCc1c(C(=O)OCC)c(C(=O)OCC)c2c(-c3ccccc3)nc(N3CCOCC3)nn12 | 114*
CC(C)OC(=O)CSc1nc(-c2cccs2)cc(C(F)(F)F)c1C#N | 68
Cc1cccn2c(=O)c3cc(C(=O)NCC4CCCO4)c(=N)n(C4CCCCC4)c3nc12 (stereo unspecified) | 96*
C=CCN(C(=O)CSc1nnc(CC)n2c1cc1oc(C)cc12)c1ccccc1 | -14
COc1ccc(C#Cc2ccc3c(c2)[C@]2(C(=O)N3)[C@H](c3ccccc3OCCO)N3[C@H](c4ccccc4)[C@H](c4ccccc4)OC(=O)[C@H]3[C@@H]2C(=O)NC[C@H](O)c2ccccc2)cc1 | 28
O=C1/C(=C/N2CCCCC2)SC(=S)N1c1ccc(F)cc1 | 23
C[C@@H]1CN([C@H](C)CO)C(=O)Cc2cc(NS(=O)(=O)c3ccccc3)ccc2O[C@@H]1CN(C)C(=O)Nc1cccc2ccccc12 | -3
C[C@@H]1CN([C@@H](C)CO)C(=O)c2cc(NC(=O)NC3CCCCC3)ccc2O[C@H]1CN(C)C(=O)Nc1ccc(F)cc1 | 1
Cc1ccc(SC(=O)c2c(C)noc2COc2ccccc2)cc1 | 28
COCCOC(=O)N1C(=O)[C@@]2(c3cc(C#CCNC(N)=O)ccc31)[C@H](c1ccccc1OCCO)N1[C@H](c3ccccc3)[C@H](c3ccccc3)OC(=O)[C@H]1[C@@H]2C(N)=O | -4
COc1ccc([Si](C)(C)[C@@H]2[C@@H](CCn3cc([C@H](O)c4ccccc4)nn3)O[C@]3(C(=O)N(Cc4cccc(N5CCOC5=O)c4)c4ccccc43)[C@H]2C)cc1 | 116*
C[C@@H]1CCCCO[C@H](CN(C)Cc2ccc(C(F)(F)F)cc2)[C@@H](C)CN([C@H](C)CO)C(=O)c2cc(NC(=O)C3CCCCC3)ccc2O1 | 87*
SMILES | U2OS ROS induce
O=C(N/N=C/c1ccccc1[N+](=O)[O-])c1ccccn1 | 5
COc1ccc(OC)c(C(=O)c2coc3ccc(O)cc23)c1 | 9
C=CCNC(=O)[C@H]1[C@@H]2C(=O)O[C@@H](c3ccccc3)[C@@H](c3ccccc3)N2[C@@H](c2ccccc2OCCO)[C@]12C(=O)Nc1ccc(C#CCC(C(=O)OC)C(=O)OC)cc12 | 185*
COCCOC(=O)N1C(=O)[C@@]2(c3cc(C#CC4(O)CCCCCC4)ccc31)[C@H](C(N)=O)[C@H]1C(=O)O[C@H](c3ccccc3)[C@H](c3ccccc3)N1[C@@H]2c1ccccc1OCCO | 31
Cc1cccc(NC(=O)CSc2nc(-c3cccs3)cc(C(F)(F)F)c2C#N)c1 | 21
O=C(CC(=O)Nc1ccccn1)Nc1ccc2nc3n(c(=O)c2c1)CCCCC3 | -11
CCOC(=O)c1cnc2c(C)cc(C)cc2c1Nc1ccc2c(c1)OCCO2 | 1
COc1ccc(NC(=O)Nc2cccc3c2O[C@@H](CN(C)C(=O)Nc2ccc(OC)cc2)[C@@H](C)CN([C@H](C)CO)C3=O)cc1 | 5
COc1ccc(Cl)cc1N(CC(=O)Nc1ccc(I)cc1)S(C)(=O)=O | -2
C[C@@H]1CN([C@@H](C)CO)C(=O)c2cc(NC(=O)Cn3cnnn3)ccc2O[C@@H]1CN(C)S(=O)(=O)c1ccccc1 | -1
COc1ccc(C#Cc2cnc3c(c2)C(=O)N([C@H](C)CO)C[C@H](C)[C@H](CN(C)C(=O)Nc2c(C)noc2C)O3)cc1OC | 24
C[C@H](CO)N1C[C@H](C)[C@@H](CN(C)Cc2ccc(C(F)(F)F)cc2)Oc2c(NS(=O)(=O)c3cccs3)cccc2C1=O | 32
COc1ccc(-c2cc(-c3ccccc3)c(C#N)c(SCS(=O)Cc3ccccc3)n2)cc1 (stereo unspecified) | 87*
C[C@H]1CN([C@@H](C)CO)C(=O)Cc2cc(NS(=O)(=O)c3cn(C)cn3)ccc2O[C@H]1CN(C)Cc1ccccc1 | -5
COc1ccc(CN(C)C[C@@H]2Oc3ccc(NC(=O)Nc4cccc5ccccc45)cc3C(=O)N([C@H](C)CO)C[C@@H]2C)cc1 | 16
C[C@H]1CN([C@@H](C)CO)C(=O)Cc2cc(NC(=O)Nc3ccc4c(c3)OCO4)ccc2O[C@H]1CN(C)Cc1ccc(Oc2ccccc2)cc1 | 4
COC(=O)CCCCCCC(=O)N/N=C/c1ccc(F)cc1 | 16
N=c1c(S(=O)(=O)c2ccccc2)cc2c(=O)n3ccccc3nc2n1C1CCCC1 | 83*
C[C@H]1CN([C@@H](C)CO)C(=O)c2cc(NC(=O)Nc3cccc4ccccc34)ccc2O[C@@H]1CN(C)C(=O)Nc1ccc2c(c1)OCO2 | -1
Cc1cc(C)c(NC(=O)c2cc(S(=O)(=O)N3CCc4ccccc43)ccc2F)c(C)c1 | 11
COc1ccc(OC)c(NC(=O)CSc2nc(-c3ccccc3)cs2)c1 | 51
C[C@H](CO)N1C[C@H](C)[C@H](CN(C)S(=O)(=O)c2ccc(F)cc2)Oc2ccc(NC(=O)Nc3ccc(C(F)(F)F)cc3)cc2CC1=O | 85*
O=C(O)CC(C(=O)Nc1cc(C(F)(F)F)cc(C(F)(F)F)c1)C1=CCCCC1 (stereo unspecified) | 5
Clc1ccc(-c2onc3cc(-c4ccccc4)ccc23)cc1 | 13
O=C(COc1ccc(Br)cc1)Nc1ccc2nn(-c3ccc(F)cc3)nc2c1 | -12
C[C@H](CO)N1C[C@H](C)[C@@H](CN(C)Cc2ccc(Cl)c(Cl)c2)Oc2ccc(NC(=O)CCC(F)(F)F)cc2C1=O | 14
